Experiments:
Experiment in all cases: log2 ratio of Biotin-Ahx-Ub-VS probe labelling (fragment/DMSO); higher = less target engagement (more negative = stronger competition), active = hit call of the paper (q ≤ 0.05, log2 ratio ≤ -1)
Conditions in all cases: compound concentration: 200 uM; treatment time: 3 h
ALG13 = target: T1, ALG13 (UniProt Q9NP73)
T1 sequence (whole entry): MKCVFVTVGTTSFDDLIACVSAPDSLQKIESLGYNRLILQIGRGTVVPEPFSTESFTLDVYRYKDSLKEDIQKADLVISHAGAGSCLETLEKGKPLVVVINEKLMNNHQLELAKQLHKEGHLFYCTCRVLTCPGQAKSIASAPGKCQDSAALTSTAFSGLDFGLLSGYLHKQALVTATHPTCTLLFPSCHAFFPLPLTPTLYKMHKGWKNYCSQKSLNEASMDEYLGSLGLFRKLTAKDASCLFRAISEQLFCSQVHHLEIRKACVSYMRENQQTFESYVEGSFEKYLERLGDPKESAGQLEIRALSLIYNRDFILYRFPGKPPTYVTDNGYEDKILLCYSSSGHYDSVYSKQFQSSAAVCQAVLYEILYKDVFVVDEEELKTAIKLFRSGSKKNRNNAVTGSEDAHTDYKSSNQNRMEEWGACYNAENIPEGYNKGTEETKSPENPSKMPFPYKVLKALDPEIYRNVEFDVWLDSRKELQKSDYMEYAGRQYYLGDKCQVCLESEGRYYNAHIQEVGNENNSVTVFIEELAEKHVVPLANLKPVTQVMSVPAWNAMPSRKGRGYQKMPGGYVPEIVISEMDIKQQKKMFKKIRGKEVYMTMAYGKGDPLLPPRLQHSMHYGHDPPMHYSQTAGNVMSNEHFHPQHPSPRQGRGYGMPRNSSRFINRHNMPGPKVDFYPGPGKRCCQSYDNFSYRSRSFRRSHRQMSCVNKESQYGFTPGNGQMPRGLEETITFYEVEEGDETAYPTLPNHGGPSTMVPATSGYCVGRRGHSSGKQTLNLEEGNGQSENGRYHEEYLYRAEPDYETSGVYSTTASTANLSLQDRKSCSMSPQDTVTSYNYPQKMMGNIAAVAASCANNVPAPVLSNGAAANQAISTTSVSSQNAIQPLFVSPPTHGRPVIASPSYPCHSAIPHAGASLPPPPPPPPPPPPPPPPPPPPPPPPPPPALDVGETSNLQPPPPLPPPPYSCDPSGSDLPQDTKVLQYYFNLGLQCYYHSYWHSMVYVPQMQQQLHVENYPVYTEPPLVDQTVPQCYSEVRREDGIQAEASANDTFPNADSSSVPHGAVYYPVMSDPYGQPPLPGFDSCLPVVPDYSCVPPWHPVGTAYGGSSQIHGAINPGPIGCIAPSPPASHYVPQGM
Outline: (§1)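 HEK293T lysate in Tris/CHAPS/IGEPAL buffer with protease inhibitors (495 µg per sample) was given fragment at 200 µM or vehicle for 3 h, in triplicate. It then received Biotin-Ahx-Ub-VS at 0.5 µM final for 1 h. Labelled DUBs were NeutrAvidin-enriched, digested with LysC and trypsin, and run by diaPASEF LC-MS/MS. Values are average log2 fragment/vehicle ratios by unpaired t-test on global-median-normalised Spectronaut quantities of proteins with ≥2 unique peptides.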

ATXN3 = ATXN3 (UniProt P54252)
Chain of ATXN3 (P54252 whole entry): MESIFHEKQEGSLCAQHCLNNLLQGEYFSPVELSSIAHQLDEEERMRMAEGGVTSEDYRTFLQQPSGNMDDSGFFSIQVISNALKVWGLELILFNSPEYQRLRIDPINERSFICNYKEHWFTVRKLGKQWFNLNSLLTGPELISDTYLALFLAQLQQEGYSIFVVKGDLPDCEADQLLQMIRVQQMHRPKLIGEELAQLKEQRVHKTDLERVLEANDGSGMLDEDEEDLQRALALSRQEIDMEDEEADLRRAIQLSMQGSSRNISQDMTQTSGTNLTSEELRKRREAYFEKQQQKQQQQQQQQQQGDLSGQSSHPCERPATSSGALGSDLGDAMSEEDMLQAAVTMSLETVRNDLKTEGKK
Outline: as §1

BAP1 = target: T2, BAP1 (UniProt Q92560)
T2 sequence (whole entry): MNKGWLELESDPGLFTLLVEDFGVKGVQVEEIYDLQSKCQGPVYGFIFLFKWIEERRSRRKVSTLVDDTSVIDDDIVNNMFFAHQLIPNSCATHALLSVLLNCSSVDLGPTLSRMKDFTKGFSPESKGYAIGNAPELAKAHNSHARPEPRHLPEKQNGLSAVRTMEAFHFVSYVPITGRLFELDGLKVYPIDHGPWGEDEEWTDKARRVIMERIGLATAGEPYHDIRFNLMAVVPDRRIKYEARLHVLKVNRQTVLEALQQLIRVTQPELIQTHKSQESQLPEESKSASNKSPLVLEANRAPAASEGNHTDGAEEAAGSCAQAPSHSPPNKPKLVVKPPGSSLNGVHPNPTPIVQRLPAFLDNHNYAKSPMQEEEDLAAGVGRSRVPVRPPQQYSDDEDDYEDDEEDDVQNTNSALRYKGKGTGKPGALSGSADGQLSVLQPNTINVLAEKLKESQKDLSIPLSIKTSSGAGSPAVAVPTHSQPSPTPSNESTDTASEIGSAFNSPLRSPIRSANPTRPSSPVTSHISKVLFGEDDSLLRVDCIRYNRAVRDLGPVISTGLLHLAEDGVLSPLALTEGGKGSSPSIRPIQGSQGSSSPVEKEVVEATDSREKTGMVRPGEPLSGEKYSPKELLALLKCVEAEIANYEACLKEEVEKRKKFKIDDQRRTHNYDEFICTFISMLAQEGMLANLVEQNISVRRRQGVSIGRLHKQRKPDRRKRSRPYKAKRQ
Outline: as §1

EIF3F = EIF3F (UniProt O00303)
Chain of EIF3F (O00303 whole entry): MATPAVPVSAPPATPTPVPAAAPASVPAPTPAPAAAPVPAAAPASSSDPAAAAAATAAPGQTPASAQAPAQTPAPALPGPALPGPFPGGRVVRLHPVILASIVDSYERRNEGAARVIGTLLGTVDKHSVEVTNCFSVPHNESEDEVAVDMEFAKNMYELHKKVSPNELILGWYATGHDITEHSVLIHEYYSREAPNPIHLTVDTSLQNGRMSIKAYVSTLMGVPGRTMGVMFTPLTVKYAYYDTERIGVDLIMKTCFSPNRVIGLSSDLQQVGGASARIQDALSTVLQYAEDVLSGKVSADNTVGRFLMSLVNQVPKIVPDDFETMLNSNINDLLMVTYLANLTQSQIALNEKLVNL
Outline: as §1

EIF3H = EIF3H (UniProt O15372)
Chain of EIF3H (O15372 whole entry): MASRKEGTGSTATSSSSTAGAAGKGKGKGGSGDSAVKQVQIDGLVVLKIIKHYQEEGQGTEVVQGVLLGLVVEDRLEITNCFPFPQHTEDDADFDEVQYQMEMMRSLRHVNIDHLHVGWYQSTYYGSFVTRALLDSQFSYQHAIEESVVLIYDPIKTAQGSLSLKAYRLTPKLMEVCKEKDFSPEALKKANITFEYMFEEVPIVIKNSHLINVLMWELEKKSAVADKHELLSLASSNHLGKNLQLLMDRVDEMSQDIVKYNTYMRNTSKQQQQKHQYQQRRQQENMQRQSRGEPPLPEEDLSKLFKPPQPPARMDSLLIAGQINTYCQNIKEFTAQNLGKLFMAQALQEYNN
Outline: as §1

FAM105A = target: T3, FAM105A (UniProt Q9NUU6)
T3 sequence (whole entry): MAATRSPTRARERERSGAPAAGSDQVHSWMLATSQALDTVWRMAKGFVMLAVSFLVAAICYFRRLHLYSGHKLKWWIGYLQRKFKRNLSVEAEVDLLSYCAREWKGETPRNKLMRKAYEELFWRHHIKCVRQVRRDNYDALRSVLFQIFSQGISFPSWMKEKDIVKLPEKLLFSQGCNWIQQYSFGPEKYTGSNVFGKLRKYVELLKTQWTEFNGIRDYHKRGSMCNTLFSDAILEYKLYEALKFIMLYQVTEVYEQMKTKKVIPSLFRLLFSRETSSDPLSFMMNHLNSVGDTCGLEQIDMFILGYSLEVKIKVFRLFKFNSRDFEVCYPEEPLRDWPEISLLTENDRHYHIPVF
Outline: as §1

OTUB1 = OTUB1 (UniProt Q96FW1)
Chain of OTUB1 (Q96FW1 whole entry): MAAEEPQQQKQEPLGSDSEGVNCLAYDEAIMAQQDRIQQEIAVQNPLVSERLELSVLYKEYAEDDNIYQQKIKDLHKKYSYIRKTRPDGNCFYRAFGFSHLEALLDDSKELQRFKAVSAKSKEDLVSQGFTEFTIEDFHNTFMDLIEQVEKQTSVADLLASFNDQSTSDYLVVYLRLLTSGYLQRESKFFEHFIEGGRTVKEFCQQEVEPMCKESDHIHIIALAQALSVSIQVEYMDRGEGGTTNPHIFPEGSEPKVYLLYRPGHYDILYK
Outline: as §1

OTUD4 = target: T4, OTUD4 (UniProt Q01804)
T4 sequence (whole entry): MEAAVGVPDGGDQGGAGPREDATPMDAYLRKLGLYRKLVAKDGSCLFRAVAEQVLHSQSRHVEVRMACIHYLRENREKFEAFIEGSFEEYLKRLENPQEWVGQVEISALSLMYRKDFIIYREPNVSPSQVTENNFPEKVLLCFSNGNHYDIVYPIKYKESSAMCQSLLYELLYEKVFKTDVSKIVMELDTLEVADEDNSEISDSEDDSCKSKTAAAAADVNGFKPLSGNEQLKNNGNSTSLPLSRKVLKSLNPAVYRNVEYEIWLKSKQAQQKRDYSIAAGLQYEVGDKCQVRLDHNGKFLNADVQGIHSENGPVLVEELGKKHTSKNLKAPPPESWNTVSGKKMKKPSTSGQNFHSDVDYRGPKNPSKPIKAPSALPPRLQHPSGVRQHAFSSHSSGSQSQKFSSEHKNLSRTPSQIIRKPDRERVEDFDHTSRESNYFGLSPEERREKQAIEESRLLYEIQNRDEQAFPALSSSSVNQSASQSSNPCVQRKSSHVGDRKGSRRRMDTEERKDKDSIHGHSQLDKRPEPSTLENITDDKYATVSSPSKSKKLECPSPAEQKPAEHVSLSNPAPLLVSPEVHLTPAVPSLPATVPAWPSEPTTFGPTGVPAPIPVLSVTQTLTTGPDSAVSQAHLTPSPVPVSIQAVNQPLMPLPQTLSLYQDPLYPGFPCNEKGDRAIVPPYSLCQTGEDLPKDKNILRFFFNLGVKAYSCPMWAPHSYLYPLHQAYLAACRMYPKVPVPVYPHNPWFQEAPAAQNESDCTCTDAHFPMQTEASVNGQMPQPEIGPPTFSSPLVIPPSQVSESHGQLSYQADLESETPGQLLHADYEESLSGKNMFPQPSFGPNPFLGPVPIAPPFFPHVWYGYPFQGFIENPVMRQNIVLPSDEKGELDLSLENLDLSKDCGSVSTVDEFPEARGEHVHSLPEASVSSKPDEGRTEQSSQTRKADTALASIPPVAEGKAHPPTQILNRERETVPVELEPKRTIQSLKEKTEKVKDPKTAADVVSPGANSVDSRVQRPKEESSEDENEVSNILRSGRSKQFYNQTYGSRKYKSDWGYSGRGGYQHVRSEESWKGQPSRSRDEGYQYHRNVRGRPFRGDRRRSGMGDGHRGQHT
Outline: as §1

OTUD5 = target: T5, OTUD5 (UniProt Q96G74)
T5 sequence (whole entry): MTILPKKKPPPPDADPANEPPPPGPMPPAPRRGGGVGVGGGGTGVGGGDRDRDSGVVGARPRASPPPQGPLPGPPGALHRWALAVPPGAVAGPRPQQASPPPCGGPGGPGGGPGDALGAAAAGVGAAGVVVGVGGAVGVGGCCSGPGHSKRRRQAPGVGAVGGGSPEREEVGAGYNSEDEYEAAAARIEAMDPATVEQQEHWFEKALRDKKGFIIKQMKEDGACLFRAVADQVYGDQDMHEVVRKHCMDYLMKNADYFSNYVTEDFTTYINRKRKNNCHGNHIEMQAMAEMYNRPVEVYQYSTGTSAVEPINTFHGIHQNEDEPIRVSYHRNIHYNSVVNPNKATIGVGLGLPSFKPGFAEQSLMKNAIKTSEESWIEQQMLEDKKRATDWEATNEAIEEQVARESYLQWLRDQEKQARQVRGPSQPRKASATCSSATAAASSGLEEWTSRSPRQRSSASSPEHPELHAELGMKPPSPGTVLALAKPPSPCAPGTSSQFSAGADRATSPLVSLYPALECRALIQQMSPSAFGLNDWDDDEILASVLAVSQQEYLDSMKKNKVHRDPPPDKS
Outline: as §1

Measured: log2 ratio of Biotin-Ahx-Ub-VS probe labelling

O=C(CCl)N1CCC(c2noc3cc(F)ccc23)CC1
inactive: ALG13 0.141 | ATXN3 -0.734 | EIF3F -0.419 | EIF3H 0.209 | FAM105A -0.1 | OTUB1 -0.253 | OTUD4 -0.413 | OTUD5 -0.644
active: BAP1 -1.19
